Screening results: PubChem BioAssay, National Center for Advancing Translational Sciences (NCATS)
Rango complex inh: inhibitors of Rango-importin beta complex formation. Potency, µM (top dose mostly 92.2 µM), for inactives: at the highest dose inhibition of complex formation. Rango CFP/YFP FRET sensor + importin beta, 45 min. 0.031% of 340,000 active;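 also: 0% = DMSO wells and 100% = buffer wells lacking importin beta; nearly all actives have a fitted effect of over 15% in size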
Target sequence (Q14974 whole entry, looked up): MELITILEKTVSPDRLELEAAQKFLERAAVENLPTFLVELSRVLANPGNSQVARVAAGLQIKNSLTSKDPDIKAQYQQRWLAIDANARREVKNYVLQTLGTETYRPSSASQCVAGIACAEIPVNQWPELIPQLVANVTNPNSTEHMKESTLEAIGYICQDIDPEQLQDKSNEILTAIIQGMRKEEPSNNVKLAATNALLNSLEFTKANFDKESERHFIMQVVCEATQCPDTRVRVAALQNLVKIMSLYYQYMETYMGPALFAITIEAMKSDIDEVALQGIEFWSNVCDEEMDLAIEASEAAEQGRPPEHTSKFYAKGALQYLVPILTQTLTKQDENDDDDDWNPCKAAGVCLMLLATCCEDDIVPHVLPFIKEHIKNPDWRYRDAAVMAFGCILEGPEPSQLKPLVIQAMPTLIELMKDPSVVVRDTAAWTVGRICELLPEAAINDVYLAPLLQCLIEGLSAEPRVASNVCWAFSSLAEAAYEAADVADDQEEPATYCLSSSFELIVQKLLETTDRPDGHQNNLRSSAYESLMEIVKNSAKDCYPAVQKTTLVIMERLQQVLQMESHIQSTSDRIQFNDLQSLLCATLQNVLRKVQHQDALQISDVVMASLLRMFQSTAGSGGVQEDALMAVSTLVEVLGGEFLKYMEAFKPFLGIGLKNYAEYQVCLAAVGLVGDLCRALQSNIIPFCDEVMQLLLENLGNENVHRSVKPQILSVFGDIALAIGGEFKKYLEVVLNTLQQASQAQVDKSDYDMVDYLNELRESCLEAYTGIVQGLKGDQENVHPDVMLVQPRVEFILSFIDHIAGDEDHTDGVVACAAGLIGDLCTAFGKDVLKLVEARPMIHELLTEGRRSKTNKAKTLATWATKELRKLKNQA
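Inhibition scored from the CFP 486 nm/YFP 530 nm FRET ratio 45 min after adding 0.125 microM importin beta to 50 nM Rango biosensor preincubated 5 min with compound (room temperature, PBS with DTT, Tween-20, BSA). No-importin wells as positive control.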
PTAP TSG101 blk: blocks PTAP/TSG101 interaction to inhibit HIV-1 budding; Q99816; Fluorescence polarization, FITC-PTAP peptide / Tsg101 binding; Potency, µM (highest dose often 115 µM), inactives show at the top dose activity change, negative = inhibition, hits mostly inhibitors; 340,000 tested, under 10 active; active = well fitted inhibition curve with a large enough effect in the main read-out, with a control signal flat, not every such curve was filed as active; inconclusive = small, poorly fitted or top-dose-only effect, or effect the other way, or a change in a side signal; inactive = no such curve, though single readings can be large or run the other way; also: % of control where 0% means no effect
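Fluorescence polarization binding of Tsg101 binding domain (10 uM final) to FITC-labeled PTAP peptide (50 nM final) in HEPES pH 7.5 buffer with NaCl, Tween 20, EDTA, TCEP. Compounds added before peptide; binding 20 min at RT.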
ALOX12 inh: ALOX12 (human) lipoxygenase inhibition | P18054 | purified 12hLO, xylenol orange hydroperoxide absorbance | Potency, µM (top dose mostly 108 µM), without a hit: top-dose activity change, negative = inhibition, actives largely listed as inhibitors | 1.1% of 580,000 active; active = well fitted curve in the direction sought with a large enough effect; inconclusive = small, poorly fitted or top-dose-only effect, or another doubt; inactive = no such curve, though single readings can be large; an effect the other way counts as inactive or inconclusive; also: % is scaled to controls: 0 for no effect and ±100 for the full control effect
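Purified human 12hLO (150 nM final) in 25 mM Hepes, 0.01% Triton X-100, pH 7.0 was preincubated 15 min at room temperature with compound. Then 40 uM arachidonic acid was added, 30 min. Hydroperoxide was read by Fe-XO absorbance ratio 573/405 nm.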
TDP1 inh: TDP1 (human) enzyme inhibition; Q9NUW8; recombinant TDP1, AlphaScreen DNA substrate cleavage; Potency, µM (doses to about 130 µM), for the others: at the top dose activity change, negative = inhibition, actives largely listed as inhibitors; 0.28% of 350,000 active; AID 485290; active = well fitted curve in the direction sought with a large enough effect; inconclusive = small, poorly fitted or top-dose-only effect, or another doubt; inactive = no such curve, though single readings can be large; an effect the other way counts as inactive or inconclusive; also: % is scaled to controls: 0 for no effect and ±100 for the full control effect; nearly all actives have a fitted effect of over 40% in size
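E. coli-derived human Tdp1, 1 nM final. Cpd preinc 15 min RT; substrate 15 nM final, 5 min RT; AS bead mix 10 ug/ml final, 10 min RT. Signal loss = tyrosine-FITC cleavage. No-enzyme wells = max signal.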
Rango dissoc inh: prevents RanGTP from dissociating the Rango-importin beta complex. O95149+P62826. Biochemical FRET Rango-importin beta, RanGTP-induced dissociation. Potency, µM (highest dose often 46.1 µM), for the others: top-dose activity change, negative = inhibition. 0.071% of 340,000 active. AID 540253; also: % of control where 0% means no effect; nearly all actives have a fitted effect of over 45% in size
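Rango (0.1 uM)–importin beta (0.25 uM) complex; RanGTP-RCC1 trigger; 45 min RT; CFP/YFP FRET read.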
ClpP mod: qHTS Assay for Activators of ClpP. Potency, µM (titrated, usually from 57.5 µM), without a hit: top-dose activity change, negative = active. ATP-dependent Clp protease proteolytic subunit (Bacillus subtilis (strain 168)), P80244. 1.9% of 340,000 active. AID 651965, 2013. purified B. subtilis ClpP, FRET peptide cleavage, 20 min; active = well fitted falling curve with a large enough effect; inconclusive = small, poorly fitted or top-dose-only effect; inactive = no such curve, though single readings can be large or run the other way; also: the source files actives as falling curves though it sought activators and does not explain the sign; nearly all actives have a fitted effect of over 65% in size
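FRET quenching reversal measured ClpP activation: 10 microg/mL B. subtilis ClpP at pH 8 with the FRET-FV decapeptide, read at 430 nm after 320 nm excitation. The 20-min minus 0-min signal was scaled between DMSO/no-enzyme wells and ADEP (5.8 microM final).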
* marks the source's active call; other numbers are inactive results; ? = inconclusive; . = no result given; [ ] = remark or other dose. Rows were chosen to be rich in hits. Some 2.4% of all compounds tested hit in one or more screens of this group. Unless noted, calls follow the shape of the full dose curve. Potency is read from the fitted curve at half-maximal effect.

SMILES	Rango complex inh	PTAP TSG101 blk	ALOX12 inh	TDP1 inh	Rango dissoc inh	ClpP mod
O=C(Nc1ccnn1C1CCN(Cc2ccc(Cl)cc2)CC1)C1CCCC1	0%	-1%	-20%	4%	-8%	2%
CCCCCOC(=O)Cc1c(O)c2ccccc2n(C)c1=O	-3%	-2%	0%	2%	1%	28µM*
COc1ccc(C(=O)OCC(=O)Nc2ncc([N+](=O)[O-])s2)cc1OC	-3%	-6%	35µM*	.	-1%	0%
O=C1CC(c2ccccc2)(c2ccccc2)c2ccccc21	?	-1%	2%	.	0%	32µM*
COc1nc(=O)n(C2OC(CO)C(O)C2O)cc1C (configuration not stated)	-3%	0%	-13%	.	1%	35µM*
CC[C@@]1(C(=O)OC)N[C@H](CN(C)C(=O)COC)[C@@H]2C(=O)N(C)C(=O)[C@@H]21	-1%	2%	5µM*	1%	-10%	2%
CSc1nnc(-c2ccccc2)c(-c2ccccc2)n1	-2%	-6%	2%	-1%	-4%	0%
c1cc(CN2CCCCC2)cc(OCCCNc2nc3ccccc3s2)c1	-3%	-6%	?	9%[56.1 µM]	-23%	1%
COc1ccc(C(=O)NNc2ccccc2)cc1	2%	-1%	-12%	11%	-10%	-1%
CCc1ccccc1NC(=O)C1CCCC1	-4%	1%	10%	.	-19%	1%
c1nc2sc3c(c2c2nnnn12)CCC3	0%	-10%	?	-10%	9%	14µM*
CC(C)c1cc(C(=O)NC2CCN(c3ncccc3C#N)CC2)n(C)n1	.	.	41%	.	.	.
CN(C1CCCCC1)S(=O)(=O)c1ccc(NC(=O)C2CCCCC2C(=O)O)cc1 (configuration not stated)	3%	-1%	-21%	5%	1%	32µM*
CCc1cc(C(=O)NCc2cc3n(n2)CCCN(S(C)(=O)=O)C3)cs1	.	.	20%	.	.	.
Nc1nc2c(s1)C(c1ccccc1OCc1ccccc1Cl)CC(=O)N2 (configuration not stated)	.	.	0.89µM*	.	.	.
O=C(O)C(C(=O)/C=C/c1ccco1)=C1SCCS1	-4%	-4%	300%	20µM*	?	1%
CCOc1ccc(NC(=O)CSC2=C(C#N)C(c3ccccc3Cl)C(C(C)=O)=C(C)N2)cc1 (configuration not stated)	.	.	32µM*	.	.	.
CC(=O)c1cnc(-c2cccc(Cl)c2)s1	-2%	0%	0%	-6%	0%	-2%
CC(Sc1nnc(-c2ccco2)n1C)C(=O)N1CCc2ccccc2C1 (configuration not stated)	.	.	-29%	.	.	.
COc1cc(OC)cc(C(=O)/C=C2\Sc3ccccc3N2C)c1	?	1%	-6%	.	-4%	.
COc1ccc(C2Nc3ccccc3C(=O)N2c2ccc(F)cc2)cc1CSc1ccccn1 (configuration not stated)	5%	-2%	1%	0%	3%	8.9µM*
CN(C)C(=O)c1ccc(Nc2nccc3c2cc(-c2ccsc2)n3C)cc1	.	.	8%	.	.	.
CS(=O)(=O)Nc1cccc(NC(=O)c2ccc(-n3ccnc3)c3ccoc23)c1	.	.	10µM*	.	.	0%
Cc1c(C(=O)NCc2ccccc2Cl)sc2nc[nH]c(=O)c12	.	.	-13%	1%	.	40µM*
CCN1CCN(c2cc(C)c3cc(NC(=O)Cc4ccccc4OC)ccc3n2)CC1	3%	-3%	0%	5%	2%	28µM*
SMILES	Rango complex inh	PTAP TSG101 blk	ALOX12 inh	TDP1 inh	Rango dissoc inh	ClpP mod
CCn1c(SCC(=O)Nc2cc(C)on2)nnc1-c1cccnc1	-4%	-2%	16%	3%	-3%	-1%
O=C(COc1ccccc1)N1CCC2(CC1)NC(=O)N(c1ccccc1Cl)N2	.	.	-94%	.	.	.
C/C(=N/NC(=S)NCc1ccccc1)c1ccncc1	.	.	-5%	.	.	.
Cc1ccc(C(=O)/C=C/c2ccc(-c3ccc(Cl)c(Cl)c3)o2)cc1	.	.	-81%	.	.	.
O=C(CN1CCN(C(=O)c2cc(-c3ccccc3)nc3ccccc23)CC1)N1CCOCC1	.	.	-2%	.	.	.
Cc1ccc(C(=O)CSc2nnc(CCCOc3ccc(Cl)cc3Cl)n2C)cc1	.	.	-5%	.	.	.
CC1=CC(C)(C)Nc2ccc(C)cc21	4%	-2%	?	7%	0%	32µM*
Cn1cc(CN[C@H]2[C@H](O)[C@H](O)C[C@@H]2c2cccnc2)c2ccccc21	.	.	45µM*	.	.	.
COc1ccc(-c2ncc[nH]2)cc1	.	.	8%[12.5 µM]	.	.	.
CCOc1ccc2oc(=O)cc(CN3CCN(CC(=O)Nc4ccc(C)c(F)c4)CC3)c2c1	.	.	3%	.	.	.
COCCCNc1nc2c(c(=O)n(C)c(=O)n2C)n1Cc1ccccc1C	.	.	50%	.	.	.
COc1ccc(-c2cc(C(F)(F)F)nc(NC3CCCC3)n2)cc1OC	1%	2%	10%	-8%	23%	35µM*
O=C(O)/C(=C\c1ccco1)NC(=O)c1ccccc1	-1%	-2%	3%	-1%	5%	2%
COc1ccc(CNC(=O)c2ccc(NC(=O)N3CCSc4ncccc43)cc2)cc1	.	.	-22%	6%	.	?
Clc1cccc(Cc2c(-c3ccco3)nc3ccc(Cl)cn23)c1	.	.	22µM*	.	.	-16%
COc1cccc(/C=C/C(=O)OCC(=O)Nc2cccc(S(=O)(=O)N3CCCCC3)c2)c1OC	4%	3%	-8%	-1%	13%	28µM*
O=C1C=C(O)c2ccccc2C1=O	.	.	?	4%	.	.
N/C(=N/OCc1cccc([N+](=O)[O-])c1)c1nonc1N	-1%	-4%	-3%	6%	-16%	11µM*
O=C(O)/C(=C\C=C\c1ccco1)NC(=O)c1ccccc1	.	.	1.6µM*	.	.	.
C/C(=N/NC(=O)CNC(=O)/C=C/c1ccco1)c1ccc(Cl)cc1	-3%	0%	-16%	-2%	3%	28µM*
COc1ccc(-c2ncncc2-c2ccc(OC)c(OC)c2)c(O)c1	0%	-1%	?	.	0%	20µM*
